Screen size: about 340,000 compounds; about 12,000 (3.5%) were called active. About 18% were inconclusive and are not listed. Only a selection was taken, and actives are over-represented in it overall. A number with no mark means an inactive call. Calls follow the shape of the dose curve; as a rule, active = well fitted inhibition curve with a large enough effect; inconclusive = small, poorly fitted or top-dose-only effect, or another doubt; inactive = no such curve, though single readings can be large or run the other way.
Test: qHTS Assay for Inhibitors of Hepatitis C Virus (HCV)
Details: Huh7.5.1 HCVcc-Cre infection, luciferase reporter, 44 h; series mostly up to 41.8 µM; activity change, negative = inhibition: at the top concentration
Summary of the method: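 Infectious HCV cell culture screen: compound-treated cells (1,000/well, pre-plated 4 h) are infected with HCVcc-Cre at roughly 0.5 moi and grown 44 h. Infection is quantified by luciferase signal after 15 min substrate incubation at room temperature.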
% is scaled to controls: 0 for no effect and ±100 for the full control effect; potency is read from the fitted curve at half-maximal effect.

| Structure (SMILES) | activity change, negative = inhibition | Potency |
| --- | --- | --- |
| Cc1[nH]c2ccccc2c1/C=N/NC(=O)CNC(=O)c1ccc2c(c1)OCO2 | -8.97% |  |
| CCC(C)n1c(-c2cc(OC)c(OC)c(OC)c2)nc2nc3ccccc3nc21 (stereo unspecified) |  | 15.8 µM (active) |
| CCOCCCNc1nc(-c2ccccc2)nc2ccccc12 | -23.1% |  |
| COc1ccc(-c2cc(C(F)(F)F)nc(SCCC(=O)NCc3ccco3)n2)cc1 | -54.1% |  |
| Cc1cc(OCC(=O)NC2CCN(C)CC2)ccc1[N+](=O)[O-] | 0.975% |  |
| O=C(CSc1ccccn1)N1CCN(S(=O)(=O)c2ccc(Cl)cc2)CC1 | 2.37% |  |
| O=C(COC(=O)c1ccccn1)NNC(=O)c1ccc(Br)cc1 | 12.5% |  |
| COC(=O)c1ccc(NCC(=O)c2ccccc2)cc1 | -4.54% |  |
| CNC(=O)NC(=O)C(C)N1CCN(C/C=C/c2ccccc2)CC1 (stereo unspecified) | 2.6% |  |
| CCc1nc2ccccc2c(C(=O)NCc2ccc(OC)cc2)c1C | -0.211% |  |
| CCCCCCSc1ccc(-c2nc3ccc(Cl)cn3c2NCc2ccccc2)cc1 | 15.9% |  |
| O=C(O)CCc1cccnc1 |  | 0.891 µM (active) |
| O=C(Cn1cnc2c(OCc3ccccc3)ncnc21)NCCCn1ccnc1 | 5.21% |  |
| CCOc1ccc2nc(N(CCCN(C)C)C(=O)c3ccc(C(=O)c4ccccc4)cc3)sc2c1 | -29.8% |  |
| COc1cc(-c2n[nH]c(=S)n2Cc2ccccc2)cc(OC)c1OC | 26.4% |  |
| C[C@H](NC(=O)c1[nH]cnc1C(=O)Nc1nccs1)c1ccccc1 | 7.12% |  |
| COC(=O)c1c(NC(=O)CCCC(=O)O)sc2c1CCCCC2 | -1.74% |  |
| CC(Nc1nc(N2CCN(CCO)CC2)nc2ccccc12)c1ccccc1 (stereo unspecified) | -16.3% |  |
| COc1cc(C(=O)Nn2c(CC(C)C)nc3ccccc3c2=O)cc(OC)c1OC | -5.06% |  |
| O=C(NCCS(=O)(=O)NCc1ccc(F)cc1)c1ccccc1 | -2.73% [at 8.37 µM] |  |
| O=C(CN1CCc2cc3c(cc2C1)OCCCO3)Nc1ccccc1 |  | 11.2 µM (active) |
| O=C(CSc1nc(Nc2ccccc2)nc(N2CCOCC2)n1)Nc1cc(Cl)ccc1O |  | 10 µM (active) |
| COc1ccc(NS(=O)(=O)c2ccc(NC(=O)c3ccc(N(C)S(C)(=O)=O)cc3)cc2)cc1 |  | 5.62 µM (active) |
| Cc1ccc(C(CC(=O)O)Nc2nc(N3CCCCC3)nc(N3CCCCC3)n2)cc1 (stereo unspecified) | 13% |  |
| Cc1csc(SCC(=O)N(c2ccccc2)C(C)C)n1 | 13.2% |  |
| CC[C@]1(C(=O)OC)[C@H]2C(=O)N(C)C(=O)[C@H]2[C@H]2CN(C)C(=NCc3ccccc3)N21 | 3.22% |  |

| Structure (SMILES) | activity change, negative = inhibition | Potency |
| --- | --- | --- |
| CCN(CC)C(=O)[C@H]1C[C@H](CC(=O)NCC23CC4CC(CC(C4)C2)C3)C(=O)N2CCc3c([nH]c4cc(CCC(=O)N(C)C)ccc34)[C@]12C | -5.73% [at 8.37 µM] |  |
| O=C1NCC(Nc2ccccc2)C(=O)N1 (stereo unspecified) | 9.38% |  |
| O=C(Nc1nnc(-c2ccccc2)o1)c1cc(-c2cccs2)nc2ccccc12 | -12.9% |  |
| CC(C)CCn1c(CN(C)Cc2ccccc2)nc2c1c(=O)n(C)c(=O)n2C | -26.5% |  |
| O=C(Nc1ccccc1)N1CCC(C(=O)N2CCN(Cc3ccccc3)CC2)CC1 | 8.63% |  |
| COc1ccc(-c2nc(N)ncc2-c2ccc(Cl)cc2)c(O)c1 | -24.2% |  |
| CN(c1ccccc1)S(=O)(=O)c1ccc(C(=O)NCCc2ccccc2)cc1 | -13% |  |
| Cc1nnc(N/N=C/c2cccs2)[nH]c1=O | 15.5% |  |
| CSCc1cc(N2CCOCC2)nc(SCc2ccc(Cl)cc2Cl)n1 | -16.6% |  |
| CC(=NNC(=O)c1ccncc1)c1ccc(Cl)c(Cl)c1 | -8.61% |  |
| COc1ccc2oc(C(=O)N(CC(C)C)C3CCS(=O)(=O)C3)c(C)c2c1 (stereo unspecified) | -5.42% |  |
| c1cnc(Nc2nc(-c3ccc4ccccc4c3)cs2)nc1 | -8.89% |  |
| COc1ccc(C2NCCCC2c2ccccc2)cc1 (stereo unspecified) | 1.92% |  |
| CCN(CC(=O)Nc1ccccc1C(=O)NC1CC1)Cc1cccs1 | 0.258% |  |
| Cn1cc(/C=C/c2nc3ccccc3c(=O)n2-c2cccc([N+](=O)[O-])c2)c2ccccc21 | 1.56% |  |
| CC(=O)Oc1ccc(-c2nc3c(C)cccc3c(=O)o2)cc1 | -18.5% |  |
| Cc1ccc(CNC(=O)Cn2cnc3c(NCc4ccccc4)ncnc32)o1 | -2.28% |  |
| COc1ccc(NC(=O)C2=CC(c3ccc(OC)c(OC)c3)=NS(=O)(=O)N2C)cc1 |  | 8.91 µM (active) |
| Cc1cccc(NC(=O)c2ccc([N+](=O)[O-])o2)c1 |  | 3.55 µM (active) |
| COc1ccccc1C(=O)NCCC(=O)NC1=NCCS1 | 5.53% |  |
| CCOc1ccc(-c2n[nH]c(C)c2-c2ccccn2)c(O)c1 | -17.4% |  |
| COc1ccc(CC(=O)Nc2nc(-c3ccc(F)c(F)c3)cs2)cc1OC |  | 4.47 µM (active) |
| COc1ccc(Cc2nc(-c3ccccn3)no2)cc1OC | 12.1% |  |
| O=C(NCc1ccncc1)C(=O)NCc1ccco1 | 15% |  |
| COc1ccc(CCNC(=O)C2CCCN(Cc3nc(-c4cccc(Cl)c4)oc3C)C2)cc1OC (stereo unspecified) |  | 10 µM (active) |

Reference: PubChem BioAssay AID651820 (National Center for Advancing Translational Sciences (NCATS), 2012)
